The values below come from the supplement of paper PMC11001985.

A number with no mark means an inactive call.

Chain of UniProt P06733 (P06733 whole entry): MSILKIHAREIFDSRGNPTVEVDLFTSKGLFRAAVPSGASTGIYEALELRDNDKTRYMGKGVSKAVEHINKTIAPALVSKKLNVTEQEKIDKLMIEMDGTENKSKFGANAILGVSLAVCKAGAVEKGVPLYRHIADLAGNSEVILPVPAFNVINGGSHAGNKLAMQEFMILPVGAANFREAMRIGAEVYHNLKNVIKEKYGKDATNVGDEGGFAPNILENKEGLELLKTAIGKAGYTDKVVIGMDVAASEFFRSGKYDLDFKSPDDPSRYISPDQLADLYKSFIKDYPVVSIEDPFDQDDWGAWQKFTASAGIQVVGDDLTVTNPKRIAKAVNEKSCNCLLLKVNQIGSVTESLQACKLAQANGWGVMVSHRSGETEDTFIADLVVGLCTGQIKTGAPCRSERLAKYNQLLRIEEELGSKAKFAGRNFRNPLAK
Chain of UniProt Q13620 (Q13620 whole entry): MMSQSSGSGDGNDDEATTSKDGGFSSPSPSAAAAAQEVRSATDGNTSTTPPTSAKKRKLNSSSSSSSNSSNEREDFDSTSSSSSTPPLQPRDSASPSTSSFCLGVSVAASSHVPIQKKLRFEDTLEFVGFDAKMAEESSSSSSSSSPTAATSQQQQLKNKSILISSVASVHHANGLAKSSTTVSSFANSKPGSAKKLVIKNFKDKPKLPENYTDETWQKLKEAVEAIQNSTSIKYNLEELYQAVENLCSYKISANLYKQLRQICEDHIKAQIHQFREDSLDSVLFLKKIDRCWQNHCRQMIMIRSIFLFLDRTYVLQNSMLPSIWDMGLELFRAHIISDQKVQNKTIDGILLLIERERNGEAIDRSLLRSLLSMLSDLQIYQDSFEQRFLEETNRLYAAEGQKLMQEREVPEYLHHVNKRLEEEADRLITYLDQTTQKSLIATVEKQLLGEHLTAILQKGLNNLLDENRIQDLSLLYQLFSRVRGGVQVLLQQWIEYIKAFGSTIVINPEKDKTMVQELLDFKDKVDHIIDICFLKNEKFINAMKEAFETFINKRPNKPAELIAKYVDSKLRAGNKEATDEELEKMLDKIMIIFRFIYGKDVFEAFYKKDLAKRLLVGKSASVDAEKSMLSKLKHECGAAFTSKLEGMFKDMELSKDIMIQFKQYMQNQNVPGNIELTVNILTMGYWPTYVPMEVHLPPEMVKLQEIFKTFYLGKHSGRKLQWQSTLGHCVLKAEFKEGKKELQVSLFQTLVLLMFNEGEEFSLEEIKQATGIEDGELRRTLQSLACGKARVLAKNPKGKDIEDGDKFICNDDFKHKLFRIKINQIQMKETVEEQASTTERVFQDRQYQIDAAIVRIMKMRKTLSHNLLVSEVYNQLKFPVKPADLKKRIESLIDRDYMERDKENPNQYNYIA
Chain of UniProt Q14697 (Q14697 whole entry): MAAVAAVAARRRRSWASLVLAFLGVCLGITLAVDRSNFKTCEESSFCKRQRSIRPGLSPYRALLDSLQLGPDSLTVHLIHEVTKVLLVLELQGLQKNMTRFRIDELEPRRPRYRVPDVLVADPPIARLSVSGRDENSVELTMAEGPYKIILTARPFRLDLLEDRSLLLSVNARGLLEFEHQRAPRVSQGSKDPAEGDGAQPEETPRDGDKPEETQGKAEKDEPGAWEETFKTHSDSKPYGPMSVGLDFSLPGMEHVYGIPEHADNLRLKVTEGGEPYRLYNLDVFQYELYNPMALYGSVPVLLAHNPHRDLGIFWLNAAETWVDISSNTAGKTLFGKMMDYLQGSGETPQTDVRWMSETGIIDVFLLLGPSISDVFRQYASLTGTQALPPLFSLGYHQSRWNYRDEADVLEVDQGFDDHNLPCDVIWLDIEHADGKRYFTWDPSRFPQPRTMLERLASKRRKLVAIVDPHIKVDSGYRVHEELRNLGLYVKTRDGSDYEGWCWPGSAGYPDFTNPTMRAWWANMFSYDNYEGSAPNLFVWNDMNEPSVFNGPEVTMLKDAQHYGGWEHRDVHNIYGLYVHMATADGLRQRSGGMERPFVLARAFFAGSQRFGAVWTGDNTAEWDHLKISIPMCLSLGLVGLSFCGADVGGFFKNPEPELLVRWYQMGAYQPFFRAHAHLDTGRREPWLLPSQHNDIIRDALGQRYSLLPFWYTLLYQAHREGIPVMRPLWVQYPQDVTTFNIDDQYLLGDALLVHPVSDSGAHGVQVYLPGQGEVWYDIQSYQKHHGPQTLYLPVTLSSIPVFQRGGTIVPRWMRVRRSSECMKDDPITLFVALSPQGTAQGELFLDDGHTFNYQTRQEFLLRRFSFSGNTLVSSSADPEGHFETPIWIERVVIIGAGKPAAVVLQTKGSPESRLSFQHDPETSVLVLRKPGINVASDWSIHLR
Chain of UniProt P41252 (P41252 whole entry): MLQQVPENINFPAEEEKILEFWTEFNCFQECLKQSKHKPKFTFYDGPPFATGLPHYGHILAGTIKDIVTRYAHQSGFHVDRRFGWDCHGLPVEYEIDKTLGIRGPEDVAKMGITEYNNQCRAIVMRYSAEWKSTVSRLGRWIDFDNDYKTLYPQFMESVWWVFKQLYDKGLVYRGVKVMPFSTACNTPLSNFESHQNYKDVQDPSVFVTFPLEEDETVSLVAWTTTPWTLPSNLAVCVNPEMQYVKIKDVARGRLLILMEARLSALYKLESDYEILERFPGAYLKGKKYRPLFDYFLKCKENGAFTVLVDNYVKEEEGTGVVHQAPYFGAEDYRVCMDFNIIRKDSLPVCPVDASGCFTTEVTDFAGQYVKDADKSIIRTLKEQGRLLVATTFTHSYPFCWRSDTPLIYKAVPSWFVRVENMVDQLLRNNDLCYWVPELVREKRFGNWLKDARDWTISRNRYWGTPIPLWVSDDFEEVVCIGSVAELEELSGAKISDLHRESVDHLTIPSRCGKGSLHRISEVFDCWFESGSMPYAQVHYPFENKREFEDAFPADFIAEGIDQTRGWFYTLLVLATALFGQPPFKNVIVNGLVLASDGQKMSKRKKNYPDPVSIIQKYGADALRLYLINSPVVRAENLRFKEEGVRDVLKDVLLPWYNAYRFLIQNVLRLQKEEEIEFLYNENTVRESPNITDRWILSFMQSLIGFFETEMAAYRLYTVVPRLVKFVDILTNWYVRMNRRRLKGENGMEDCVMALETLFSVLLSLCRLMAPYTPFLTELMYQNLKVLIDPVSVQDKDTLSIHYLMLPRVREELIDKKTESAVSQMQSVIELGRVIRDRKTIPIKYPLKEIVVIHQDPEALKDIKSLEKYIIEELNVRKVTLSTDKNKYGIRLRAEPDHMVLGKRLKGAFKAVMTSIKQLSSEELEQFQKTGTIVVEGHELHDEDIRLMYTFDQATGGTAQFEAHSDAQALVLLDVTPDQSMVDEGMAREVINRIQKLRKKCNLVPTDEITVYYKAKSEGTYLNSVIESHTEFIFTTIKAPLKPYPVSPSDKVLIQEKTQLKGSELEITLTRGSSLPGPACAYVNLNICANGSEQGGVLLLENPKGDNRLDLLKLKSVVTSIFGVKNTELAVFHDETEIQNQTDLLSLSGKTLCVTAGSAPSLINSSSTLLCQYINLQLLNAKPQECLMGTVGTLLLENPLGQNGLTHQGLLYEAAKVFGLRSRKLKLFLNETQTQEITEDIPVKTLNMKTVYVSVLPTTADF
Chain of UniProt P06756 (P06756 whole entry): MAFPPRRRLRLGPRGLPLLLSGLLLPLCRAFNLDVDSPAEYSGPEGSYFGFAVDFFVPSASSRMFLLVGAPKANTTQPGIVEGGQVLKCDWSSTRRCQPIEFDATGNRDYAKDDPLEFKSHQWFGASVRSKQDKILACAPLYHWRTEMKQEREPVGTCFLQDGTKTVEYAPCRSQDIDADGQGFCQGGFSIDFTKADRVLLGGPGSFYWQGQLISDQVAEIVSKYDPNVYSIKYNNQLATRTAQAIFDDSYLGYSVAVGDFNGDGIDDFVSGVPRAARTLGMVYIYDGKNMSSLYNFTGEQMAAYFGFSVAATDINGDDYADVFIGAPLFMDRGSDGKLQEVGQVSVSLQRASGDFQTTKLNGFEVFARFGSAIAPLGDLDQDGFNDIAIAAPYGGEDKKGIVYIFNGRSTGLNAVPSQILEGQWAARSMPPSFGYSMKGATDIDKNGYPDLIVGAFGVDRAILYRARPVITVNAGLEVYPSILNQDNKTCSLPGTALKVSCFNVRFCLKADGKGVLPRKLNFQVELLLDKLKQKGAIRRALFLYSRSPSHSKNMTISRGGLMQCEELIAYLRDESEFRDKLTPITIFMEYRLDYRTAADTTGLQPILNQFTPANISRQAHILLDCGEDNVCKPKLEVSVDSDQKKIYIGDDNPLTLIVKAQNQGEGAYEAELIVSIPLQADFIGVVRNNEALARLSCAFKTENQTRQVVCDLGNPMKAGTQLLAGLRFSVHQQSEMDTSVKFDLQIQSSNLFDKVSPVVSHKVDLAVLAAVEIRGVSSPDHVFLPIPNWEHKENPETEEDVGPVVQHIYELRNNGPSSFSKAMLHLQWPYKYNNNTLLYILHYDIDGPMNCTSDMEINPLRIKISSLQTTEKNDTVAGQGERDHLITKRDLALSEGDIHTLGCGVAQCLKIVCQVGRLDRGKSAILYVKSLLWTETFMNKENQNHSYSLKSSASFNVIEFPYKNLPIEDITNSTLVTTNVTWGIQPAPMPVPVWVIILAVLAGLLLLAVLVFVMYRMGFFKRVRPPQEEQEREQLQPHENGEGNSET
Chain of UniProt P21291 (P21291 whole entry): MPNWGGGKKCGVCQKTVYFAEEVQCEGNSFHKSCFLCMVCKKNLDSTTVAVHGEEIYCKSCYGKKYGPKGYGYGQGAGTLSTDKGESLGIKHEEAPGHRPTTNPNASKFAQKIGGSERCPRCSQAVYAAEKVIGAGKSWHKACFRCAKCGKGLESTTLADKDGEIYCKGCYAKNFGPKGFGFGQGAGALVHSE
Chain of UniProt P34741 (P34741 whole entry): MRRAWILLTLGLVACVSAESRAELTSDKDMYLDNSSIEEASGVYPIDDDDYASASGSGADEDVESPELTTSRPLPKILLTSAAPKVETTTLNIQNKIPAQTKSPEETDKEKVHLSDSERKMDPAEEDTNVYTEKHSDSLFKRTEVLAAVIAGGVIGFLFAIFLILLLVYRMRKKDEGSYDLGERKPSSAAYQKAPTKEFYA

Compound in the assay: C#CCNC(=O)CCSSCCC(=O)NCCc1ccc(C=O)c(C=O)c1
Put plainly: lysine labeling ratio R10:1 (500 µM / 50 µM probe), SILAC-ABPP in living cells; higher = lower intrinsic lysine reactivity toward the probe, active = 2 or less. The settings on record: HeLa; probe concentrations 500 vs 50 µM. The method in brief: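 In PBS at room temperature, living HeLa cells grown with SILAC light or heavy labels were treated with 50 µM or 500 µM of an alkyne-tagged, disulfide-linked lysine probe, with label swaps in both directions. Analysis was by LC-MS/MS on a TIMS-TOF Pro after click to biotin-azide, neutravidin capture and DTT release. For each lysine, R is the median across forward and reverse replicates of the filtered median high-probe/low-probe MS1 peptide ratio, capped at 20.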
In the case of “SDC2 (lysine site: K111) (UniProt P34741)”, the “lysine labeling ratio R10:1” value is 1.38 (active). Next, “F13A1 (lysine site: K258) (UniProt P00488)”: 1.15 (active); UniProt Q15149 (lysine site: K3237): 1.17 (active). The result for “IARS (lysine site: K903) (UniProt P41252)” reads 1.66 (active); that for “FAT4 (lysine site: K2561) (UniProt Q6V0I7)”, 2.59; that for “HNRNPL (lysine site: K538) (UniProt P14866)”, 1.29 (active). Next, “PDCD6IP (lysine site: K690) (UniProt Q8WUM4)”: 2.89. Consider “RPL34 (lysine site: K62) (UniProt P49207)”, for which the “lysine labeling ratio R10:1” value is 10.1.

For the target UniProt P62269 (lysine site: K47), the “lysine labeling ratio R10:1” value is 1.41 (active).

As to “CCT2 (lysine site: K441) (UniProt P78371)”, the “lysine labeling ratio R10:1” value is 1.98 (active).

For the target “EEF2 (lysine site: K598) (UniProt P13639)”, the “lysine labeling ratio R10:1” value is 1.36 (active). Next, “HSPA8 (lysine site: K257) (UniProt P11142)”: 3.1; “ENO1 (lysine site: K422) (UniProt P06733)”: 2.65. As to UniProt Q12884 (lysine site: K334), the “lysine labeling ratio R10:1” value was 3.23. Next, “ALCAM (lysine site: K87) (UniProt Q13740)”: 1.41 (active); “ROR2 (lysine site: K382) (UniProt Q01974)”: 1.95 (active). Turning to “RPL3 (lysine site: K356) (UniProt P39023)”, the “lysine labeling ratio R10:1” value is 2.08. The result for “P30462 (lysine site: K210) (UniProt P01889)” reads 2.33; that for UniProt P61353 (lysine site: K98), 1.21 (active). The result for “VASN (lysine site: K154) (UniProt Q6EMK4)” reads 1.64 (active); that for “ENO1 (lysine site: K262) (UniProt P06733)”, 2.83. The result for “CSRP1 (lysine site: K112) (UniProt P21291)” reads 1.46 (active).

UniProt Q13620 (lysine site: K903): the “lysine labeling ratio R10:1” value is 3.24. Next, “GANAB (lysine site: K191) (UniProt Q14697)”: 4.19. As for “G6PD (lysine site: K171) (UniProt P11413)”, the “lysine labeling ratio R10:1” value is 6.51. Next, “IGF2R (lysine site: K1873) (UniProt P11717)”: 0.826 (active).

With “EPRS (lysine site: K360) (UniProt P07814)”, the “lysine labeling ratio R10:1” value was 1.77 (active). For “RPL4 (lysine site: K259) (UniProt P36578)”, the “lysine labeling ratio R10:1” value was 1.88 (active). Next, UniProt Q14574 (lysine site: K281): 1.99 (active). Next, “HSPA5 (lysine site: K353) (UniProt P11021)”: 3.4; “ITGAV (lysine site: K233) (UniProt P06756)”: 2.51. The result for “EHD2 (lysine site: K32) (UniProt Q9NZN4)” reads 2.92; that for “YBX1 (lysine site: K137) (UniProt P67809)”, 7.5; that for “SLC12A7 (lysine site: K393) (UniProt Q9Y666)”, 3.46. Turning to “A2M (lysine site: K115) (UniProt P01023)”, the “lysine labeling ratio R10:1” value is 0.757 (active). Next, “RPL22 (lysine site: K52) (UniProt P35268)”: 7.72; “RUVBL2 (lysine site: K279) (UniProt Q9Y230)”: 2.65. The result for CS (lysine site: K76) (UniProt O75390) reads 5.03; that for “PCBP2 (lysine site: K322) (UniProt Q15366)”, 4.37. As to WDR1 (lysine site: K7) (UniProt O75083), the “lysine labeling ratio R10:1” value was 0.76 (active).
